Experimental data taken from PubChem BioAssay AID1159580 (chemical genetic matrix, 2015).
Several values for one entry are separate records, joined by “and”; a condition that tells them apart may be missing. Equal entries are not always repeated. Screen size: about 5,500 compounds; about 2,000 (36%) were called active. Not shown: some 18% with an inconclusive outcome. No stated cut-off is given here; in the data, active means normalized growth mostly below about 0.91 (no sharp cut-off); inconclusive means no clear call, values can overlap the other calls; inactive means mostly above about 0.92. This is one part of the list.

Assay: chemical genetic growth profiling, strain panel (AID 1159580);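 further: tested at 20 µM; growth read once vehicle control cultures reached saturation at 30 °C; 1 = growth at the plate median or of vehicle wells; lower values mean less growth of the strain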
Details: growth OD

Measured: normalized growth

NC(=O)CN1CCCC1=O
inactive: S. cerevisiae deletion strains, locus YKL009W, strain mrt4, active compounds read low 1.01 | S. cerevisiae deletion strains, locus YKL068W, active compounds read low 1 | S. cerevisiae deletion strains, locus YKL085W, strain MDH1 (second series), active compounds read low 1.02 | S. cerevisiae deletion strains, locus YKL085W, strain MDH1, active compounds read low 1.02 | S. cerevisiae deletion strains, locus YKL160W, strain elf1, active compounds read low 0.967 | S. cerevisiae deletion strains, locus YKL190W, strain CNB1, active compounds read low 1 | S. cerevisiae deletion strains, locus YKR001C, strain vps1, active compounds read low 1.01 | S. cerevisiae deletion strains, locus YKR026C, strain gcn3, active compounds read low 0.992 | S. cerevisiae deletion strains, locus YKR091W, strain srl3, active compounds read low 0.995 | S. cerevisiae deletion strains, locus YLL001W, strain dnm1, active compounds read low 0.958 | S. cerevisiae deletion strains, locus YLL026W, active compounds read low 0.999 | S. cerevisiae deletion strains, locus YLL041C, strain sdh2, active compounds read low 0.992 | S. cerevisiae deletion strains, locus YLR027C, strain aat2, active compounds read low 0.999 | S. cerevisiae deletion strains, locus YLR039C, strain RIC1, active compounds read low 1.01 | S. cerevisiae deletion strains, locus YLR058C, strain SHM2, active compounds read low 1.01 | S. cerevisiae deletion strains, locus YLR102C, strain apc9, active compounds read low 1.01 | S. cerevisiae deletion strains, locus YLR113W, strain HOG1, active compounds read low 0.954 | S. cerevisiae deletion strains, locus YLR221C, strain rsa3, active compounds read low 0.989 | S. cerevisiae deletion strains, locus YLR258W, strain gsy2, active compounds read low 0.99 | S. cerevisiae deletion strains, locus YLR262C, strain YPT6 (second series), active compounds read low 0.987 | S. cerevisiae deletion strains, locus YLR262C, strain YPT6, active compounds read low 1.02 | S. cerevisiae deletion strains, locus YLR268W, strain sec22, active compounds read low 1.01 | S. cerevisiae deletion strains, locus YLR320W, strain mms22, active compounds read low 0.958 | S. cerevisiae deletion strains, locus YLR330W, strain CHS5, active compounds read low 0.996 | S. cerevisiae deletion strains, locus YLR342W, strain FKS1 (second series), active compounds read low 1.02 | S. cerevisiae deletion strains, locus YLR342W, strain FKS1, active compounds read low 0.98 | S. cerevisiae deletion strains, locus YLR357W, strain rsc2, active compounds read low 0.977 | S. cerevisiae deletion strains, locus YLR370C, strain arc18, active compounds read low 0.99 | S. cerevisiae deletion strains, locus YLR371W, strain rom2, active compounds read low 1.01 | S. cerevisiae deletion strains, locus YLR384C, strain iki3, active compounds read low 0.977 | S. cerevisiae deletion strains, locus YLR418C, strain cdc73, active compounds read low 1.01 | S. cerevisiae deletion strains, locus YML016C, strain PPZ1, active compounds read low 0.999 | S. cerevisiae deletion strains, locus YML032C, strain rad52, active compounds read low 1.01 | S. cerevisiae deletion strains, locus YML120C, strain ndi1, active compounds read low 0.983 | S. cerevisiae deletion strains, locus YML124C, strain tub3, active compounds read low 1.01 | S. cerevisiae deletion strains, locus YMR058W, strain fet3, active compounds read low 0.988 | S. cerevisiae deletion strains, locus YMR078C, strain ctf18, active compounds read low 1 | S. cerevisiae deletion strains, locus YMR125W, strain sto1, active compounds read low 0.996 | S. cerevisiae deletion strains, locus YMR129W, active compounds read low 1 | S. cerevisiae deletion strains, locus YMR205C, strain PFK2, active compounds read low 0.973 | S. cerevisiae deletion strains, locus YMR223W, strain ubp8, active compounds read low 1.01 | S. cerevisiae deletion strains, locus YMR231W, strain pep5, active compounds read low 0.997 | S. cerevisiae deletion strains, locus YMR263W, strain SAP30, active compounds read low 0.993 | S. cerevisiae deletion strains, locus YMR307W, strain GAS1, active compounds read low 1.06 | S. cerevisiae deletion strains, locus YNL067W, strain RPL9B, active compounds read low 1.01 | S. cerevisiae deletion strains, locus YNL071W, strain lat1, active compounds read low 0.991 | S. cerevisiae deletion strains, locus YNL128W, strain TEP1, active compounds read low 1.05 | S. cerevisiae deletion strains, locus YNL153C, strain GIM3, active compounds read low 0.979 and 1.17 | S. cerevisiae deletion strains, locus YNL175C, strain NOP13, active compounds read low 0.997 | S. cerevisiae deletion strains, locus YNL183C, strain NPR1, active compounds read low 0.915 | S. cerevisiae deletion strains, locus YNL197C, strain WHI3, active compounds read low 1.01 | S. cerevisiae deletion strains, locus YNL209W, strain ssb2, active compounds read low 0.998 | S. cerevisiae deletion strains, locus YNL224C, strain SQS1, active compounds read low 0.995 | S. cerevisiae deletion strains, locus YNL233W, strain BNI4, active compounds read low 0.985 | S. cerevisiae deletion strains, locus YNL248C, strain rpa49, active compounds read low 0.982 | S. cerevisiae deletion strains, locus YNL250W, strain rad50, active compounds read low 1 | S. cerevisiae deletion strains, locus YNL271C, strain bni1, active compounds read low 1.01 | S. cerevisiae deletion strains, locus YNL298W, strain CLA4, active compounds read low 1.03 | S. cerevisiae deletion strains, locus YNL307C, strain MCK1, active compounds read low 1.03 | S. cerevisiae deletion strains, locus YNL322C, strain KRE1 (second series), active compounds read low 0.992 | S. cerevisiae deletion strains, locus YNL322C, strain KRE1, active compounds read low 1 | S. cerevisiae deletion strains, locus YNR049C, strain mso1, active compounds read low 0.99 | S. cerevisiae deletion strains, locus YNR052C, strain pop2, active compounds read low 1.01 | S. cerevisiae deletion strains, locus YOL006C, strain TOP1, active compounds read low 1.04 | S. cerevisiae deletion strains, locus YOL012C, strain htz1 0.826 | S. cerevisiae deletion strains, locus YOL147C, strain pex11, active compounds read low 1.01 | S. cerevisiae deletion strains, locus YOR001W, strain rrp6, active compounds read low 1.01 | S. cerevisiae deletion strains, locus YOR061W, strain CKA2, active compounds read low 1.01 | S. cerevisiae deletion strains, locus YOR069W, strain VPS5, active compounds read low 1.01 | S. cerevisiae deletion strains, locus YOR070C, strain gyp1, active compounds read low 0.993 | S. cerevisiae deletion strains, locus YOR080W, strain dia2, active compounds read low 0.994 | S. cerevisiae deletion strains, locus YOR083W, strain WHI5 (second series), active compounds read low 0.99 | S. cerevisiae deletion strains, locus YOR083W, strain WHI5, active compounds read low 0.968 | S. cerevisiae deletion strains, locus YOR106W, strain vam3, active compounds read low 0.967 | S. cerevisiae deletion strains, locus YOR136W, strain idh2, active compounds read low 1 | S. cerevisiae deletion strains, locus YOR144C, strain elg1, active compounds read low 0.998 | S. cerevisiae deletion strains, locus YOR184W, strain ser1, active compounds read low 1 | S. cerevisiae deletion strains, locus YOR231W, strain MKK1, active compounds read low 0.984 | S. cerevisiae deletion strains, locus YOR265W, strain rbl2, active compounds read low 0.992 | S. cerevisiae deletion strains, locus YOR270C, strain vph1, active compounds read low 0.97 | S. cerevisiae deletion strains, locus YOR290C, strain snf2, active compounds read low 0.99 | S. cerevisiae deletion strains, locus YOR316C, strain cot1, active compounds read low 1.02 | S. cerevisiae deletion strains, locus YPL051W, strain arl3, active compounds read low 0.99 | S. cerevisiae deletion strains, locus YPL055C, strain LGE1, active compounds read low 0.968 | S. cerevisiae deletion strains, locus YPL078C, strain atp4, active compounds read low 0.979 | S. cerevisiae deletion strains, locus YPL106C, strain sse1, active compounds read low 0.958 | S. cerevisiae deletion strains, locus YPL240C, strain hsp82, active compounds read low 0.999 | S. cerevisiae deletion strains, locus YPL241C, strain CIN2, active compounds read low 1.01 and 1 | S. cerevisiae deletion strains, locus YPL256C, strain CLN2, active compounds read low 0.979 | S. cerevisiae deletion strains, locus YPR119W, strain clb2, active compounds read low 1 | S. cerevisiae deletion strains, locus YPR141C, strain kar3, active compounds read low 1.01 | S. cerevisiae deletion strains, locus YPR163C, strain tif3, active compounds read low 1.01 | S. cerevisiae deletion strains, locus YPR167C, strain met16, active compounds read low 1 | S. cerevisiae deletion strains, strain wtn01, active compounds read low 1.01 | S. cerevisiae strains, strain wild type, active compounds read low 1
